How the values were obtained:
Format in all cases: functional
[1] = system: Plasmodium falciparum; experiment: GSK_TCMDC: Inhibition of Plasmodium falciparum 3D7 in whole red blood cells, using parasite LDH activity as an index of growth. Test compounds present at 2uM
[2] = system: Plasmodium falciparum; experiment: GSK_TCMDC: Inhibition of Plasmodium falciparum Dd2 in whole red blood cells, using parasite LDH activity as an index of growth. Test compounds present at 2uM
[3] = system: HepG2; experiment: GSK_TCMDC: Percent inhibition of human HepG2 cell line. Test compounds present at 10uM.

SMILES	Inhibition [1]	Inhibition [2]	Inhibition [3]
Cc1c(C(=O)Nc2cc(Sc3ccc(F)cc3)cc([N+](=O)[O-])c2)sc2ncn(Cc3ccccc3F)c(=O)c12	98%	45%	2%
CNC(=O)c1cnc(Nc2ccc(OCC(O)CN(C)C)cc2)nc1Nc1cccc(Br)c1.O=C(O)C(F)(F)F (configuration not stated)	100%	100%	68%
CC(C)(C)c1cc([N+](=O)[O-])cc(C(=O)Nc2ccccc2C(F)(F)F)c1O	96%	99%	74%
O=C(NC1CCN(CC2(c3ccccc3F)CCCC2)CC1)c1cc[nH]n1	93%	91%	0%
NS(=O)(=O)c1ccccc1Nc1nc(Nc2ccc(N3CCOCC3)cc2)nc2c1CCC2.O=CO	96%	99%	21%
CC(C)c1ncc(-c2ccncc2)c(C2CCC(CNC(=O)c3ccncc3)CC2)n1 (configuration not stated)	85%	49%	0%
CCCCN(C(=O)c1ccccc1C)c1nnc(-c2ccccc2C)s1	92%	94%	10%
CN(C)CCCN1CCN(C(=O)c2cccc(-c3noc(C(F)(F)F)n3)c2)CC1	92%	60%	0%
C=C(NC(=O)C1CCCCC1)C(=O)OC	93%	3%	15%
O=C1COc2ccc(CNC3CCC(O)(CCc4ccnc5cc6c(cc45)OCCO6)CC3)nc2N1 (configuration not stated)	92%	0%	0%
CCCC(C)NC(=O)/C=C/c1ccccc1-c1cccc(OC)c1 (configuration not stated)	87%	59%	0%
CN(C)c1ccc(Br)c(Br)c1	86%	0%	17%
Cc1cccc(CNc2nc(C)cc(N[C@@H](Cc3ccccc3)C(=O)NCc3cccc(F)c3)n2)c1.O=C(O)C(F)(F)F	100%	82%	39%
CC(=NNC(=N)N)c1ccc2c(ccc3ccccc32)c1.Cl	100%	15%	47%
Cc1cc(N(C)C2CCN(C)C2)nc(Nc2ccccc2Cl)n1 (configuration not stated)	100%	84%	1%
CNCCNCc1cccc(-c2cccc(-c3nc4cccc(C)c4[nH]3)c2)c1.O=C(O)C(F)(F)F	98%	9%	6%
NCC(NC(=O)c1ccc(-c2c[nH]c3ncccc23)s1)c1ccccc1.O=CO (configuration not stated)	95%	87%	52%
CCc1c(CCNCCCCCCNCCc2ccc([N+](=O)[O-])cc2)ccc(OC)c1OC.Cl	100%	2%	35%
O=C(Nc1ccc(I)cc1)N1CCc2sccc2C1CN1CCCCC1 (configuration not stated)	90%	0%	33%
COc1ccc(-c2ccc(NC(=O)c3cccc(C#N)c3)cc2)cc1CN1CCC(O)CC1.O=C(O)C(F)(F)F	100%	84%	21%
COC(=O)c1cccc(NC(=O)NC2CCN(c3ccnc(Nc4ccc(F)cc4)n3)C2)c1 (configuration not stated)	100%	83%	5%
CC1CN(c2ccnc3ccc(Sc4ccc(Oc5ccccc5)cc4)cc23)CC(C)N1.Cl (configuration not stated)	100%	99%	33%
CC(=O)Nc1ccc(C(=O)Nc2cccc(-c3cccc(-c4nc5cccc(C)c5[nH]4)c3)c2)cn1	100%	100%	16%
CC(=O)c1ccc(-c2cccc3c(CC(=O)Nc4ccc5nccc(N6CCN(C)CC6)c5c4)cccc23)cc1	100%	96%	3%
COc1ccc(-c2ccc(NC(=O)c3ccc(Cl)cc3)cc2)cc1CN(C)CCN(C)C.O=C(O)C(F)(F)F	97%	61%	37%
Cl.Oc1cc(-c2nc(-c3ccccc3)[nH]c2-c2ccncc2)ccc1Cl	96%	91%	64%
O=C(Nc1cccnc1)c1ccc(-c2cc3ccncc3cc2OC2CCNCC2)s1	97%	12%	0%
COc1cc(/C=N/Nc2nc(Nc3ccccc3)nc(Nc3ccccc3)n2)ccc1OCc1ccccc1[N+](=O)[O-]	98%	18%	8%
COc1ccc(CNCc2ccc(F)cc2)cc1-c1ccc(S(=O)(=O)NCCN2CCCC2)s1.O=C(O)C(F)(F)F	100%	65%	61%
